Bioassay records deposited in PubChem by National Center for Advancing Translational Sciences (NCATS).
HCV inhibitor: inhibitors of hepatitis C virus infection; Huh7.5.1 HCVcc-Cre infection, luciferase reporter, 44 h; Potency, µM (top dose mostly 41.8 µM), usual class: inhibitors; hit rate 3.4% among 340,000
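A cell-based infection assay in which seeded cells (1,000 per well) receive test compound after 4 h, are inoculated with HCVcc-Cre at approximately 0.5 moi, and are incubated 44 h before luminescence detection.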
AmpC inh detg: blocks E. coli AmpC beta-lactamase in detergent assay; AmpC hydrolysis of nitrocefin, absorbance 480 nm, 0.01% Triton; Potency, µM (titrated, usually from 114 µM), hits mostly inhibitors; hit rate 0.041% among 370,000; P00811; AID 485294; further: nearly all actives have a fitted effect of over 25% in size
Target sequence (P00811 whole entry, looked up): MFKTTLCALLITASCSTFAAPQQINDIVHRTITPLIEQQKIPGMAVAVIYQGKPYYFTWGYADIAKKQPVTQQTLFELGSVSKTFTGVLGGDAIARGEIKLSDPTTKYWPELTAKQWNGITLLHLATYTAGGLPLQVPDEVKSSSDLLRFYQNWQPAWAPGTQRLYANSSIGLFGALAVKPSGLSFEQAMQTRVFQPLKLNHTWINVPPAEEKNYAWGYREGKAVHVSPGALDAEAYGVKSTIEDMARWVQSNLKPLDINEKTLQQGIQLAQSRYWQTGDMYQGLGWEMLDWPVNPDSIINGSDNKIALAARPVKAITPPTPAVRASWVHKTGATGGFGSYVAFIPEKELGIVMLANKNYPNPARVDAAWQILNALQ
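AmpC (5.3 nM in the dispensed reagent) in 20 mM phosphate pH 7.0 with 0.01% (detergent screen) or 0.0001% Triton X-100 was preincubated with compounds for 15 min at room temperature. Nitrocefin was then added from an 800 uM solution, and hydrolysis was followed at 480 nm.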
FMDV antiviral: antivirals against foot and mouth disease virus; hit rate 1.2% among 410,000; FMDV antiviral cell-based qHTS; Potency, µM (highest dose often 57.9 µM), most hits filed as inhibitors; calls by dose curve; tested in HEK293T cells; further: read-out not given here; nearly all actives have a fitted effect of over 45% in size
HCMV inh: human cytomegalovirus inhibition; activity change, negative = inhibition, % at 57.5 µM; hit rate 4.5% among 410,000; HFF cells, HCMV-luciferase reporter, 72 h; stronger effect = lower value; in the data active means activity change below about -60%; inconclusive means no clear call, values can overlap the other calls; inactive means above about -39%
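HFF cells seeded 16 h at 37C, treated with compounds, infected with luciferase-reporter HCMV at MOI 1 PFU/cell; luciferase read at 72 h post infection, normalized to buffer-only and Salinomycin controls.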
AmpC no deterg: inhibitors of E. coli AmpC beta-lactamase without detergent; P00811; AmpC nitrocefin hydrolysis, absorbance 480 nm, 0.0001% Triton; Potency, µM (titrated, usually from 57.1 µM), most hits filed as inhibitors; hit rate 0.52% among 330,000; AID 485341; further: nearly all actives have a fitted effect of over 20% in size
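AmpC (5.3 nM in the dispensed reagent) in 20 mM phosphate pH 7.0 with 0.01% (detergent screen) or 0.0001% Triton X-100 was preincubated with compounds for 15 min at room temperature. Nitrocefin was then added from an 800 uM solution, and hydrolysis was followed at 480 nm.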
Hits are given with their value; 0 = inactive; ? = inconclusive; - = no result given; ! = not confirmed by another sample. A selection: hits, their analogues and other compounds. The true share with any hit is near 7.3%. Unless noted, the call rests on the fitted dose curve; in most records, active means well fitted curve in the direction sought with a large enough effect; inconclusive means small, poorly fitted or top-dose-only effect, or another doubt; inactive means no such curve, though single readings can be large; an effect the other way counts as inactive or inconclusive.

SMILES | HCV inhibitor | AmpC inh detg | FMDV antiviral | HCMV inh | AmpC no deterg
Cc1nc2ccccn2c1C(=O)NC1CCCc2ccccc21 (stereo not drawn) | 7.08µM | 0 | ? | -72.3 | 0
CC(=O)c1cc(Cl)ccc1OC(=O)c1ccco1 | 0 | 0 | - | 0 | 0
CCOC(=O)c1c(NC(=O)COc2cc(C)ccc2C(C)C)sc2c1CCCC2 | - | 0 | 0 | 0 | -
COc1cc(Br)cc(/C=C/c2ccc3cccc(O)c3n2)c1OC | 0 | 0 | 0 | 0 | 0
O=C(Cn1cnc2c(NCc3ccccc3)ncnc21)NCCc1cc2ccccc2[nH]1 | 0 | - | 0 | 0 | 0
O=C(/C=C/c1ccc(Cl)cc1)Nc1ccc(CN2CCOCC2)cc1 | ? | 0 | ? | -88.8 | 0
COc1ccc(NC(=O)CSc2nc3c(c(=O)n2-c2ccccc2OC)SCC3)cc1 | 0 | 0 | 0 | 0 | 35.5µM
Cc1ccc[n+](Cc2ccc([N+](=O)[O-])cc2)c1 | 0 | 0 | 0 | 0 | 0
COc1ccc(-n2c(/C=C/c3ccc4c(c3)OCO4)nc3ccccc3c2=O)cc1 | ? | ? | ? | -84 | 0
COc1ccc(-c2cc(C(=O)N3CCN(c4ccccn4)CC3)c3ccccc3n2)cc1 | ? | 0 | 0 | 0 | 0
CC(=O)c1cccc(S(=O)(=O)NCCCN2CCOCC2)c1 | 0 | 0 | 0 | 0 | 0
O=C(CCN1N=C(c2ccccc2)CCC1=O)NCCCN1CCOCC1 | 0 | 0 | 0 | 0 | 0
CCNC(=O)NC(=O)c1csc([N+](=O)[O-])c1 | ? | ? | 0 | 0 | 0
CC(C)c1ccc(Nc2nc(N3CCOCC3)nc(N3CCOCC3)n2)cc1 | - | - | ? | 0 | -
COc1ccc(-c2ccc(C(=O)NCC3Cc4cccc(-c5nc(C)cnc5C)c4O3)o2)cc1 (stereo not drawn) | - | - | 0 | - | -
Cc1ccc(-n2c(/C=C/c3ccc4c(c3)OCO4)nc3ccccc3c2=O)cc1 | 0 | 0 | - | -102 | 0
c1ccc2c(Nc3nc(N4CCOCC4)c4ccccc4n3)cccc2c1 | ? | 0 | 28µM | 0 | 0
O=C(CSc1nc(C2CCCCC2)nc2ccccc12)N1CCCC1 | 0 | 0 | 0 | -101 | 0
COc1ccc(-c2n[nH]c3c2C(c2ccc(O)cc2)N(c2ccc(Br)cc2)C3=O)cc1 (stereo not drawn) | - | 0 | 31.6µM | 0 | -
O=C(/C=C/c1ccc(Cl)cc1Cl)NC(=S)Nc1ccc(CN2CCOCC2)cc1 | 0 | ? | 0 | 0 | 0
CC(=O)Oc1ccc(OC(C)=O)c(SCCCCCCl)c1 | 11µM | 0 | ? | -72 | 0
Cc1ccc(-c2noc(CCC(=O)NCC3CCCO3)n2)cc1 (stereo not drawn) | 0 | 0 | 0 | 0 | 0
COCCNC(=O)C(=O)NCCN1CCNCC1 | 0 | 0 | 0 | 0 | 0
O=[N+]([O-])c1ccc(Nc2ccccc2)c2nonc12 | 0 | 0 | ? | ? | 0
CCOC(=O)c1ccc(NC(=O)CSc2nnc(CCc3ccc(C)o3)n2-c2ccccc2)cc1 | 10µM | 0 | 0 | 0 | 0
SMILES | HCV inhibitor | AmpC inh detg | FMDV antiviral | HCMV inh | AmpC no deterg
Cc1ccc(C(=O)C2C(=O)C3CCC2C3)cc1 (stereo not drawn) | - | - | - | -73 | -
Cc1cc(C)c(C#N)c(Sc2nc(C)c([N+](=O)[O-])c(C)c2C#N)n1 | - | - | 22µM | 0 | -
Cc1ccc(-c2csc(NC(=O)c3ccc(-c4ccccc4)cc3)n2)o1 | 8.9µM | 0 | 0 | - | 0
COc1ccc(C(C)NC(=O)C2CCN(CCCc3ccccc3)CC2)cc1OC (stereo not drawn) | - | - | 0 | 0 | -
Cc1onc(-c2ccccc2Cl)c1C(=O)N(Cc1nc(-c2ccccc2)no1)C1CCCCC1 | 11.2µM | 0 | 0 | 0 | 0
Cc1c(C(=O)NCC(c2ccc(Cl)cc2)N2CCOCC2)oc2ccccc12 (stereo not drawn) | - | 0 | 0 | 0 | -
Cc1ccc2nc(N3CCC(C(=O)N4CCN(c5cccc(C)c5C)CC4)CC3)[nH]c2c1 | - | 0 | ? | 0 | -
CCOC(=O)C1CCN(C(=O)COC(=O)CN(C)S(=O)(=O)c2ccc(NC(C)=O)cc2)CC1 | 0 | - | 0 | 0 | -
CCN(CC)S(=O)(=O)c1ccc2c(c1)N(CC(=O)NCCc1ccccc1)C(=O)CO2 | - | 0 | 0 | 0 | -
COC(=O)c1sc2ncn(CC(=O)NCCc3ccc(OC)c(OC)c3)c(=O)c2c1C | 0 | 0 | 0 | 0 | 0
CCOc1ccc(CNC(=O)c2cccn2-c2nnc(N3CCCCC3)s2)cc1OC | - | 0 | 0 | 0 | -
O=C(CSc1nncc2ccccc12)N1CCCCC1 | 0 | 0 | 0 | -64 | 0
Cc1onc(-c2ccccc2Cl)c1C(=O)NCc1nc(-c2ccc(C(F)(F)F)cc2)no1 | ? | 0 | ? | 0 | 0
O=P(O)(O)CN1CCNCCN(CP(=O)(O)O)CCNCC1 | ? | - | 0 | -61 | -
C=CCOc1ccc(CNc2nccs2)cc1OC | 10µM | 0 | 0 | 0 | 0
COc1ccc(-n2c(=O)[nH]cc(C(=O)Nc3ccccc3)c2=O)cc1 | 0 | ? | 0 | -64 | ?
COc1ccccc1OCCCOc1ccc([N+](=O)[O-])cc1Cl | 22µM | 0 | 0 | 0 | 0
CCOc1cc(Cl)c(NC(C)=O)cc1OCC | ? | ? | 0 | -63 | 0
C#CCNC(=O)C(C)c1ncc(C(F)(F)F)cc1Cl (stereo not drawn) | 0 | 0 | 0 | 0 | 0
CCN(CC(=O)Nc1c(F)cccc1F)C(=O)CN1C(=O)C2CCCCC2C1=O (stereo not drawn) | 0 | 0 | 0 | 0 | 0
CCOc1ccc(CC(=O)Nc2nccs2)cc1 | 0 | 0 | 0 | 0 | 0
S=C1NCN(CC2CC2)CN1 | - | - | - | 0 | -
CC1CCN(S(=O)(=O)c2ccc3c(c2)CCC(=O)N3CC(=O)Nc2cccc(C#N)c2)CC1 | - | 0 | 0 | 0 | ?
Cc1nc(CN2CCN(C(=O)NC3(c4ccccc4)CC3)CC2)cs1 | 0 | 0 | 0 | -77 | 0
CC(C)c1ccc(/C=C/C(=O)Nc2ccc(CN3CCOCC3)cc2)cc1 | 2.24µM | 0 | 28.2µM | ? | 0
CCn1c(N2CCC(Cc3ccccc3)CC2)nc2c1c(=O)[nH]c(=O)n2C | 0 | 0 | 28µM | 0 | 0
CC(=O)N1CCc2cc(CNS(=O)(=O)c3ccccc3C(F)(F)F)ccc21 | - | 0 | 0 | -93 | -
COC(=O)Cc1c(C)nc2nc(NCc3ccc(Br)cc3)[nH]n2c1=O | - | 0 | 0 | 0 | -
O=C(Nc1nc(-c2ccco2)cs1)c1ccccc1 | 0 | 0 | 0 | 0 | 0
